Consider 102 compounds from PubChem BioAssay AID431 (Sanford-Burnham Center for Chemical Genomics, 2006).

Hit rate of the full screen: of about 63,000 compounds, about 1,100 (1.7%) were called active. For the sample, actives were picked, then their nearest neighbours and some compounds at random. Entries with a potency or affinity are not part of this list. A number with no mark means an inactive call.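 Rule for the calls: active = compounds whose percent cytotoxicity in the single-dose primary screen, scaled between solvent and toxic-drug controls, exceeds 50; inactive = the rest.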

A short description of the experiment: viability loss of HPDE-C7K cells – cell-based, fluorescence, HTS, primary screen (AID 431).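 Note: 0% = DMSO solvent wells and 100% = doxorubicin-treated wells.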 As to conditions: HPDE-C7K KRASV12 cells, Alamar Blue viability, 48 h; at 10 µM; active compounds read high. For orientation: The colour change of resazurin is a common sign of viable cells or microbes.
Consider `CCOc1ccc(OCc2ccc(C(=O)O)o2)cc1`, for which the cytotoxicity is -2.9%.

Consider `CCCCn1nnnc1NCc1cccc(OC)c1OC`, for which the cytotoxicity was 12.8%.

Turning to `CC(C)N1C(=O)C2C(C(=O)NC3CCCCC3)C3C=CC2(O3)C1C(=O)NC1CCCCC1` (configuration not stated), the cytotoxicity is 13.7%.

For the compound `CC1(C)Cc2ccccc2-c2nc(NCCCO)n(-c3ccccc3)c(=O)c21`, the cytotoxicity was 12.6%.

As for `CCOc1ccc(-c2[nH]ncc2Oc2ccccc2OC)c(O)c1`, the cytotoxicity was 61.4% (active).

Regarding `CC1CCCCN1S(=O)(=O)c1ccc(S(=O)(=O)N2CCN(c3ccc(F)cc3)CC2)cc1` (configuration not stated), the cytotoxicity was -7.9%.

As for `Cc1cccc(OCCn2c(=O)n(C)c3ccccc32)c1`, the cytotoxicity is 2.1%.

With `CSc1ccc(C2C(C#N)=C(N)Oc3c2ccc(=O)c2c(C)oc(C)c32)cc1` (configuration not stated), the cytotoxicity is -2.3%.

As for `COc1cccc(CCC(=O)O)c1OC`, the cytotoxicity was -7%.

As to `Cc1oc(-c2cccc(Cl)c2)nc1CN1CCC(C(=O)N2CCN(c3ccccn3)CC2)CC1`, the cytotoxicity was 6.5%.

Take `c1ccc(-c2nnc3sc(-c4csc5c4CCCC5)nn23)cc1`: the cytotoxicity was 71.6% (active).

In the case of `COc1cc2[nH]c(=O)n(CCCCCC(=O)NCCCN3CCC(C)CC3)c(=O)c2cc1OC`, the cytotoxicity was -6.7%.

Consider `Nc1nc(F)nc2c1ncn2[C@@H]1O[C@H](CO)[C@@H](O)[C@@H]1O`, for which the cytotoxicity is 42.7%.

On to `CCn1c(SCC(=O)c2ccc(Cl)cc2)nnc1-c1ccoc1C`, for which the cytotoxicity was 12.2%.

With `Cc1ccc2ncccc2c1NS(=O)(=O)c1ccccc1`, the cytotoxicity was -4.5%.

As to `Cc1ccccc1Cn1ccc(NC(=O)c2cnn3c(C(F)(F)F)cc(-c4ccco4)nc23)n1`, the cytotoxicity was 42.2%.

On to `COC(=O)C1=CN(CC2CCCO2)C=C(C(=O)OC)C1c1cc(OC)c(OC)c(OC)c1` (configuration not stated), for which the cytotoxicity is 9.3%.

Regarding `CCOC(=O)c1ccc(-n2c(N)c(C(=O)NCc3ccco3)sc2=S)cc1`, the cytotoxicity was 10.8%.

In the case of `Cc1c(C)c2cc(Cl)c(OCc3nn[nH]n3)cc2oc1=O`, the cytotoxicity was -12%.

For the compound `Cc1ccc(NC(=O)CCn2c(=O)oc3ccccc32)c(C)c1`, the cytotoxicity is -9.2%.

With `Cc1ccc2nc(NC3=NCN(Cc4cccnc4)CN3)nc(C)c2c1`, the cytotoxicity is 5.9%.

Consider `COc1ccc(C(=O)CSC2=C(C#N)C3(CCCCC3)C(C#N)=C(N)N2)cc1`, for which the cytotoxicity was 30.1%.

`O=C(Nc1cc(C(F)(F)F)ccc1N1CCOCC1)c1ccco1`: the cytotoxicity is -2.4%.

With `C=CCNc1nc(-c2sc(NC(=O)CC)nc2C)cs1`, the cytotoxicity was 31.5%.

In the case of `CCOc1ccc(CN2C(=O)CCC2(C)C(=O)NCc2cccnc2)cc1` (configuration not stated), the cytotoxicity is 6.9%.

As to `c1ccc(-n2nnnc2Oc2cccc3cccnc23)cc1`, the cytotoxicity is -4.5%.

With `O=C(Nc1sccc1C(=O)N1CCOCC1)c1cccnc1`, the cytotoxicity is 10.9%.

`COc1ccc(OC)c(NC(=O)CNC(=O)Cn2cnc3ccccc3c2=O)c1`: the cytotoxicity was 2.3%.

Regarding `N=c1cc(C2(O)CCCCC2)n2c(nc3ccccc32)s1`, the cytotoxicity was 59% (active).

Regarding `CCCCn1c(SCC(=O)Nc2cc(C)on2)nc2ccccc2c1=O`, the cytotoxicity is -8.1%.

As to `Cn1c(-c2ccc3c(c2)OCO3)cnc1NCc1ccc(Cl)cc1`, the cytotoxicity was 62.3% (active).

Consider `CCOC(=O)N1CCC(NC(=O)c2cc(C(=O)Nc3cccc(OC)c3)ccc2CO)CC1`, for which the cytotoxicity is 1.1%.

For `c1ccc2c(c1)[nH]c1c(NCC3CCCO3)ncnc12` (configuration not stated), the cytotoxicity was 6.1%.

`CCOC(=O)c1ccc(N2C(=O)CC(NC3CCN(C(=O)c4ccc(F)cc4)CC3)C2=O)cc1` (configuration not stated): the cytotoxicity was -19.3%.

With `CCCCn1c(=N)n(CC(O)COc2cccc(C)c2)c2ccccc21` (configuration not stated), the cytotoxicity was 50.9% (active).

As to `COc1cc(C2C(C#N)=C(N)Oc3cc(C)oc(=O)c32)cc2c1OCO2` (configuration not stated), the cytotoxicity was -4.3%.

Regarding `OC(COCc1cccs1)CN1CCN(c2ccccn2)CC1` (configuration not stated), the cytotoxicity was 2.8%.

For `COc1ccccc1NC(=O)C1=C(C)NC(SCC(=O)c2ccccc2)=C(C#N)C1c1ccco1` (configuration not stated), the cytotoxicity was 27.2%.

Regarding `CN(C)CC(=O)c1ccc(-c2ccccc2)cc1`, the cytotoxicity is -1.7%.

With `CCOc1ccc(-c2[nH]ncc2Oc2ccccc2OCC)c(O)c1`, the cytotoxicity was 55.7% (active).

For `C/C=C/c1ccc(OC)c(OC(C)=O)c1`, the cytotoxicity is 1.5%.

As for `CCCc1nnc(NC(=O)c2c(O)c3cccc4c3n(c2=O)CCC4)s1`, the cytotoxicity was 7.3%.

As for `O=C1CNC(=O)/C1=C\N1CCCCC1`, the cytotoxicity is -3.5%.

`O=C1c2ccccc2C(=O)N1CCc1nc(-c2cccnc2)no1`: the cytotoxicity was -7.3%.

As to `CCOC(=O)c1csc(NC(=O)c2ccc(S(=O)(=O)N(C)C)cc2)n1`, the cytotoxicity was 5.4%.

On to `Cc1ccc2c(c1)nnn2C1CCN(C(=O)c2cccs2)CC1`, for which the cytotoxicity was -4.8%.

`CC(C)OCC(O)CN` (configuration not stated): the cytotoxicity was -11.2%.

`C/C(Cl)=C\Cn1c(N2CCCCCC2)nc2c1c(=O)n(C)c(=O)n2C`: the cytotoxicity was 12%.

In the case of `CCc1nnc(NC(=O)CSc2nnc(-c3ccccc3OC)n2-c2ccccc2)s1`, the cytotoxicity is -6.6%.

With `Cn1cc(C(=O)NC2CCCCCCC2)c(=O)c2cc(S(=O)(=O)N3CCCC3)ccc21`, the cytotoxicity was -3.8%.

For `CCc1nc(NCC2CCCO2)c(C#N)c2c1COC(C)(C)C2` (configuration not stated), the cytotoxicity is -3%.

For the compound `O=C(c1cccc(Cl)c1)N1CCN(c2ccccn2)CC1`, the cytotoxicity was -21.5%.

Take `O=C(NCc1ccco1)c1cccnc1-c1nc2ccccc2s1`: the cytotoxicity is 0%.

Turning to `CCN(CCCNC(=O)CCCn1c(=O)[nH]c2ccccc2c1=O)c1cccc(C)c1`, the cytotoxicity is -2.5%.

As to `O=C1COc2ccc3ccccc3c2CN1`, the cytotoxicity was -9.6%.

`COC(=O)c1ccc(OCC(=O)c2ccc(O)cc2O)cc1`: the cytotoxicity was 0.1%.

Regarding `CC(=O)O[C@]1(C(C)=O)CC[C@H]2[C@@H]3C[C@H](C)C4=CC(=O)CC[C@]4(C)[C@H]3CC[C@@]21C`, the cytotoxicity is 3.4%.

Take `O=C(Nc1ncc(Cc2ccccc2)s1)C1CCCO1` (configuration not stated): the cytotoxicity is 6.8%.

Turning to `COc1cc(Nc2cc(C)nc3nc(C)nn23)cc(OC)c1OC`, the cytotoxicity is -6%.

As to `Nc1nnc(N2CCCCC2)s1`, the cytotoxicity was -11.2%.

`N#CC1=C(N)C(C#N)(C#N)C2(C(=O)Nc3ccccc32)C2CCCC=C12` (configuration not stated): the cytotoxicity was -18.9%.

As for `N/C(=N\c1nc2c(c(=O)[nH]1)CCCC2)Nc1ccccc1`, the cytotoxicity was 12.1%.

As to `COc1cccc(C2=NOC(C(=O)NC(C)(C)C)C2)c1` (configuration not stated), the cytotoxicity was 0.2%.

As to `O=C(Nc1ccccc1Cl)c1cnccn1`, the cytotoxicity was -6.1%.

Turning to `S=C(N=Nc1ccccc1)NNc1ccccc1`, the cytotoxicity is 50.5% (active).

On to `CCCC(N)CCCCCC(=O)O` (configuration not stated), for which the cytotoxicity is 4.3%.

Take `COc1ccccc1NC(=O)CSc1nnc(C)n1Cc1ccccc1`: the cytotoxicity was -12.1%.

With `CC1CN(S(=O)(=O)c2ccc(NC(=O)c3ccco3)cc2)CC(C)O1` (configuration not stated), the cytotoxicity was -0.1%.

With `COC(=O)C1=C(C)NC(=O)CC1c1cccc(Cl)c1Cl` (configuration not stated), the cytotoxicity is -0.8%.

Consider `COC(=O)c1sc(N)c(C(=O)OC)c1COC(=O)c1c(C)noc1C`, for which the cytotoxicity was 56.4% (active).

Take `O=C(NC1CCCC1)C1CC1c1ccccc1` (configuration not stated): the cytotoxicity was 17.8%.

`Cc1cc(C)c2[nH]c(=O)c(CN(Cc3ccco3)C(=O)C3CCCO3)cc2c1` (configuration not stated): the cytotoxicity is -35.5%.

Take `CCOC(=O)C(C)Oc1ccc(C2NC(=O)NC(C)=C2C(C)=O)cc1Br` (configuration not stated): the cytotoxicity is 8.9%.

`COC(=O)c1cn(NC(=O)c2cccc(N(C)C)c2)c(=O)c2ccccc12`: the cytotoxicity was -1.6%.

As for `CC(=O)Oc1ccc(N(C(C)=O)S(=O)(=O)c2cccs2)cc1`, the cytotoxicity is 8.2%.

Consider `CCN(CC)c1ccc(NC(=O)c2cc3ccccc3o2)c(C)c1`, for which the cytotoxicity was -6%.

On to `CCSC1=C(C#N)C2(CCCCC2)C(C#N)=C(N)N1`, for which the cytotoxicity is 1.2%.

Regarding `Cc1onc(-c2ccccc2)c1C(=O)OCC(=O)Nc1ccc2c(c1)OCO2`, the cytotoxicity was 1.3%.

Take `O=C(CN1CCc2ccccc2C1)c1cccs1`: the cytotoxicity was -6.1%.

Consider `CN1Cc2cc(C(=O)c3cc(Cl)cc(CSc4ncccn4)c3O)cnc2NC1=O`, for which the cytotoxicity is 66.2% (active).

In the case of `O=C(NCCN1CCN(c2ccccc2F)CC1)C1c2ccccc2C(=O)N2CCc3ccccc3C12` (configuration not stated), the cytotoxicity was -3.5%.

On to `CCCCOc1ccc(OCCCC)c2c1NC1(N2)C(=O)N(C(C)=O)c2ccccc21`, for which the cytotoxicity was 59.6% (active).

`COc1ccc(-c2cc(-c3c(O)c(OC)c4occc4c3OC)[nH]n2)cc1OC`: the cytotoxicity is 36.2%.

As to `CCc1nc(OCCN(CC)CC)c2oc3ccccc3c2n1`, the cytotoxicity is 15.9%.

Take `CC1CCN(c2nc(-c3ccc(F)cc3)cc(C(F)(F)F)n2)CC1`: the cytotoxicity is -19.1%.

Take `Nc1c(C(=O)NCCN2CCOCC2)c2nc3ccccc3nc2n1CCc1ccccc1F`: the cytotoxicity is 7.5%.

With `COc1cccc(N2C(=O)CC(N3CCC(C(N)=O)(N4CCCCC4)CC3)C2=O)c1` (configuration not stated), the cytotoxicity was -2.6%.

In the case of `Nc1c(S(=O)(=O)c2ccccc2)c2nc3ccccc3nc2n1/N=C/c1ccco1`, the cytotoxicity is 45.3%.

In the case of `COC(=O)c1ccccc1NC(=O)NCC1CCCO1` (configuration not stated), the cytotoxicity is 8.4%.

With `CC(C)C(=O)NC(c1ccco1)c1ccc2cccnc2c1O` (configuration not stated), the cytotoxicity is -36.3%.

Regarding `CCSc1nnc(NC(=O)c2ccc(C)o2)s1`, the cytotoxicity was -3.8%.

For the compound `CCCOC(=O)c1[nH]c2c(c1C)C(=O)CC(c1ccc(OC)c(OC)c1)C2` (configuration not stated), the cytotoxicity is -0.9%.

As for `CCOC(=O)c1cnc(-n2nc(C)cc2C)nc1NC(C)c1ccccc1` (configuration not stated), the cytotoxicity was -13%.

In the case of `O=C(Oc1ccc2c(c1)OCO2)c1ccncc1`, the cytotoxicity was 12.7%.

In the case of `Cc1nc2ccccc2c(=O)n1/N=C/c1cccnc1`, the cytotoxicity was 20.1%.

As to `CCOC(=O)N1CCN(C(=O)CCn2nc(-c3ccc(Cl)cc3)ccc2=O)CC1`, the cytotoxicity is -0.1%.

Take `O=C(Nc1ccc2oc(-c3ccccc3)nc2c1)c1ccc2c(c1)OCCO2`: the cytotoxicity was 37%.

Consider `CCOC(=O)C1CCN(C(=O)c2ccc(Cl)c(Cl)c2)CC1`, for which the cytotoxicity is -6.5%.

Regarding `COc1ccccc1N=c1oc2cc(O)ccc2cc1C(=O)NCC1CCCO1` (configuration not stated), the cytotoxicity was 7%.

With `NC(=O)C1CCN(c2ncnc3c2c(-c2ccccc2)cn3-c2ccccc2)CC1`, the cytotoxicity is -9%.

Turning to `COc1cc(C2CC(=O)c3cnc(NC(=O)COc4ccccc4)nc3C2)cc(OC)c1OC` (configuration not stated), the cytotoxicity was -19.4%.

Turning to `Cn1c(CNc2ccc(Cl)cc2)nc2ccccc21`, the cytotoxicity was -9.8%.
